# Source: PubChem BioAssay
# Only some compounds are listed: those with a hit (about 9.8% of all), similar ones and a draw of the others.
# HTT cytoprotect: cytoprotection in Huntington HTT-Q103 PC12 cell model; PC12 HTT-Q103 induced, cytoprotection, ATP luminescence, 40 h; Potency, µM (titrated, usually from 56.4 µM), for inactives: cytoprotection (ATP increase), actives largely listed as activators; 0.14% of 230,000 active; active = well fitted curve in the direction sought with a large enough effect; inconclusive = small, poorly fitted or top-dose-only effect, or another doubt; inactive = no such curve, though single readings can be large; an effect the other way counts as inactive or inconclusive; note: potency is the fitted concentration of half-maximal effect; % of control where 0% means no effect; nearly all actives have a fitted effect of over 45% in size
#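 Compounds were screened for protection of PC12 cells against cell death after tebufenozide induction (100 nM final) of mutant Huntingtin exon 1 (Q103) fused to GFP.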
# HPGD block: blocks human HPGD enzyme activity; P15428; AID 894; purified HPGD, NADH fluorescence kinetic, PGE2 substrate; 4.3% of 150,000 active; Potency, µM, inactives show top-dose activity change, negative = inhibition, actives largely listed as inhibitors; note: potency is the fitted concentration of half-maximal effect; % is set by controls: 0 for no effect and ±100 for the full control effect
# Target sequence (P15428 whole entry, looked up): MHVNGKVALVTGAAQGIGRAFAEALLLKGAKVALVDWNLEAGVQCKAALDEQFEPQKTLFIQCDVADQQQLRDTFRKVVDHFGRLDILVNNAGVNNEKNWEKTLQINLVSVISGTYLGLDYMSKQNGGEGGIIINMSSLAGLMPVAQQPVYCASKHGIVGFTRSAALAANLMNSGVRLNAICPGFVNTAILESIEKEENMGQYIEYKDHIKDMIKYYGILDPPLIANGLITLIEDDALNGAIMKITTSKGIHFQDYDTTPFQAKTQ
#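 NADH formation kinetics: reaction with 30 uM PGE2 and 1 mM NAD+ (final), 20 nM enzyme, Tris-HCl pH 8 with Tween 20, after 15 min compound preincubation at room temperature. Fluorescence change, last versus first of five reads.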
# CBFb RUNX1 block: CBF-beta/RUNX1 interaction disruption; Q01196+Q13951; AlphaScreen CBFb-His/RUNX1-biotin binding, biochemical; Potency, µM (titrated, usually from 59.8 µM), without a hit: at the top dose activity, negative = inhibition, actives largely listed as inhibitors; 230,000 tested, under 10 active; active = well fitted curve in the direction sought with a large enough effect; inconclusive = small, poorly fitted or top-dose-only effect, or another doubt; inactive = no such curve, though single readings can be large; an effect the other way counts as inactive or inconclusive; note: % of control where 0% means no effect
#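 CBF-beta (His) and RUNX1 (biotin), 30 nM each; 20 min preassociation; + compound, 15 min; + beads 50 ng each (Ni, streptavidin), 90 min; RT; AlphaScreen read.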
# ALDH1A1 block: ALDH1A1 (human) enzyme inhibition. 7.3% of 220,000 active. AID 1030. Purified ALDH1A1, NADH fluorescence, propionaldehyde substrate. Potency, µM (doses to about 75.3 µM), for inactives: top-dose activity, negative = inhibition, most hits filed as inhibitors. P00352;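 note: potency is the fitted concentration of half-maximal effect; plate controls were no enzyme wells and a reference inhibitor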
# Target sequence (P00352 whole entry, looked up): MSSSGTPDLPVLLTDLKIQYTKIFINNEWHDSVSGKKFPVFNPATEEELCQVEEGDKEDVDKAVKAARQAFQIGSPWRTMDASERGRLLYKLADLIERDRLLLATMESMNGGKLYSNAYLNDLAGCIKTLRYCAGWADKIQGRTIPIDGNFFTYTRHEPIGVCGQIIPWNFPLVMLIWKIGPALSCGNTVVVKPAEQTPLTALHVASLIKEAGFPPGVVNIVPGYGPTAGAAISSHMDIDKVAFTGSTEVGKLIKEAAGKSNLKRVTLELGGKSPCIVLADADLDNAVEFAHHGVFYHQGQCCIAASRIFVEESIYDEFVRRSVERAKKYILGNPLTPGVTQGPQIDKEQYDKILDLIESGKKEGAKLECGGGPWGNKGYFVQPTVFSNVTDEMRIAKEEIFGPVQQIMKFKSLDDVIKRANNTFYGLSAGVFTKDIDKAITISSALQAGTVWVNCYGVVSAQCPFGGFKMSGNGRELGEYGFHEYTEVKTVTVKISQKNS
# JMJD2E inh: blocks human JMJD2E demethylase activity. B2RXH2. JMJD2E catalytic domain, FDH-coupled NADH fluorescence (FDH is formaldehyde dehydrogenase). Potency, µM (top dose mostly 57.1 µM), for inactives: at the top dose activity change, negative = inhibition, usual class: inhibitors. 1.6% of 230,000 active. AID 2147;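 note: potency is the fitted concentration of half-maximal effect; 0% = wells with enzyme and -100% = buffer wells without enzyme; nearly all actives have a fitted effect of over 50% in size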
# HttQ103 aggreg: mutant huntingtin aggregation inhibition | PC12 HttQ103-GFP aggregates, Acumen cytometry, 40 h | Potency, µM (series often up to 46.1 µM), for inactives: at the highest dose activity change, negative = inhibition, actives largely listed as inhibitors | 1.1% of 220,000 active | AID 1688; active = well fitted curve in the direction sought with a large enough effect; inconclusive = small, poorly fitted or top-dose-only effect, or another doubt; inactive = no such curve, though single readings can be large; an effect the other way counts as inactive or inconclusive; note: potency is the fitted concentration of half-maximal effect; % is set by controls: 0 for no effect and ±100 for the full control effect; nearly all actives have a fitted effect of over 60% in size
#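 Quantitative HTS on tebufenozide-induced (100 nM) PC12 cells stably expressing polyQ103 Huntingtin exon 1–GFP. Reduction of bright GFP aggregates, detected by laser scanning cytometry after lysis, identified actives across the titration.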
# An asterisk follows results filed as active; ? = inconclusive; / = no result given; [ ] = another dose, or the depositor's remark. Unless noted, calls come from the whole dose curve; as a rule, active = well fitted inhibition curve with a large enough effect (not every such curve was filed as active); inconclusive = small, poorly fitted or top-dose-only effect, or another doubt; inactive = no such curve, though single readings can be large or run the other way.
SMILES,HTT cytoprotect,HPGD block,CBFb RUNX1 block,ALDH1A1 block,JMJD2E inh,HttQ103 aggreg
COc1ccc(NC(=S)N(CCCN2CCC(C)CC2)Cc2cccs2)cc1,-32.5%,/,-1.5%,20µM*,1.0%,-2.1%
CO[C@H]1COC(=O)C/C=C\[C@@H](C)COC(=O)[C@H]2CCCN2C(=O)C/C=C\[C@H]1C,0.8%[10 µM],/,15.7%[13.1 µM],8.2%[13.5 µM],/,/
Cc1ccc(-n2c(P(C)(=O)O)nc3ccccc32)cc1,-3.3%,/,12.5%,4.5%,0.5%,9.3%
COc1ccc(CNC(=O)C(c2ccncc2)N(C(=O)Cc2cccs2)c2cccc(C)c2)cc1 (configuration not stated),-3.8%,-12.2%,0.7%,?,-1.0%,18.6%
CC1(C)CC(=O)C(C(C2=C(O)CC(C)(C)CC2=O)c2cccs2)C(=O)C1 (configuration not stated),8.9%,/,3.8%,-2.8%,2.5%,-0.6%
Cc1ccc(NC(=O)CSc2nc(C)c(Cc3ccccc3)c(=O)[nH]2)cc1,-89.4%,/,0.0%,?,6.2%,?
Cc1ccc(-n2cccc2C(=S)N=P(N(C)C)(N(C)C)N(C)C)cc1,10.4%[4.97 µM],?,-11.7%,10µM*,-1.5%,?
COc1cccc(CNC(=O)C2CCN(S(=O)(=O)c3c(C)nn(C)c3C)CC2)c1,-9.3%,-2.6%,1.7%,3.2%,8.7%,8.0%
COc1ccc(-n2ncc(N(C)n3cccc3)c(Cl)c2=O)cc1,-6.2%,/,-3.5%,2.4%,-0.2%,1.5%
O=C(Nc1nnc(C(F)(F)F)s1)c1ccc(N2C(=O)C3C4C=CC(C4)C3C2=O)cc1 (configuration not stated),-25.6%,14.1µM*,0.1%,0.9%,1.8%,-26.7%
CC(=O)C1C(=O)C=C(c2ccco2)CC1c1ccccc1 (configuration not stated),13.5%,-25.9%,7.7%,25.1µM*,?,3.0%
COc1ccc(OC)c(C2C=C(C34CC5CC(CC(C5)C3)C4)NC(=S)N2)c1 (configuration not stated),26.9%[10 µM],-12.3%,?,2.51µM*,?,?
CC(=O)OCOC(=O)CN(CC(=O)OCOC(C)=O)c1ccccc1OCCOc1ccccc1N(CC(=O)OCOC(C)=O)CC(=O)OCOC(C)=O,/,/,-7.5%,-2.9%,/,/
Cc1ccc2cc(C(c3nnnn3C3CCCC3)N(Cc3cccnc3)Cc3ccco3)c(=O)[nH]c2c1 (configuration not stated),15.9%,-6.9%,-6.4%,?,?,-12.4%
NNC(=O)c1ccc(-c2ccccc2F)cc1,14.6%[10 µM],/,-4.6%,1.12µM*,3.7%,8.5%[9.22 µM]
Cc1ccc(C(=O)Nc2nc(=O)n(C(=O)c3ccccc3C)s2)cc1,17.8µM*,-11.8%,-4.1%,?,-7.0%,/
COc1nc2ccccc2c(=O)n1OCC(C)C,-5.9%,-18.1%,-10.4%,14.1µM*,3.6%,-20.9%
CCOC(=O)c1ccc(-n2c(CN(CC)CC)nc3ccc([N+](=O)[O-])cc3c2=O)cc1,?,/,-8.6%,28.2µM*,-11.3%,1.8%
CC(=O)Oc1cccc(N2C(=O)C3C4C=CC(C4=C(C)C)C3C2=O)c1 (configuration not stated),-1.4%,-10.8%,4.3%,7.08µM*,3.1%,?
C=CCOC(=O)C1=C(C)NC(=S)NC1/C=C/c1ccccc1 (configuration not stated),-30.7%,-18.0%,-4.7%,0.0447µM*,5.4%,-27.7%
Cc1ccc(C2=NN(C(=O)CCl)C(c3cccs3)C2)o1 (configuration not stated),-25.0%[10 µM],/,-0.5%,1.26µM*,?,?
COc1ccc(-c2csc(NC(=S)NC(=O)c3cccs3)n2)cc1Br,-13.1%[10 µM],/,12.2%,2.5%,-22.7%,-24.1%[9.22 µM]
CCOc1ccc(-n2c(C)cc(C(=O)CCl)c2C)cc1,-46.6%,/,-11.7%,0.112µM*,-15.5%,-19.7%
O=C(/C=C\c1cccs1)c1c(O)ccc2ccc(=O)oc12,11.6%[10 µM],?,-0.7%,?,-5.1%,11.2µM*
Cc1ccsc1/C=N/N1CCN(Cc2ccccc2)CC1,1.3%[10 µM],/,-4.6%,15.8µM*,-3.5%,-2.9%
SMILES,HTT cytoprotect,HPGD block,CBFb RUNX1 block,ALDH1A1 block,JMJD2E inh,HttQ103 aggreg
COc1ccc(N2CCN(Cc3nnnn3C3CCCCC3)CC2)cc1,6.4%[10 µM],/,-1.6%,-29.5%,-5.4%,-7.5%[9.22 µM]
COc1ccccc1N(Cc1cc(=O)[nH]c2ccccc12)C(=O)c1cccc([N+](=O)[O-])c1,-7.5%[10 µM],/,-12.4%,/,-10.2%,-7.2%[9.22 µM]
O=C1/C(=C/c2ccc([N+](=O)[O-])cc2)C=C(c2ccccc2)N1c1ccccc1,-11.6%,/,-7.5%,-1.9%,-2.5%,16.9%
Cc1ccccc1Cn1cnc2c(nnn2Cc2ccc(F)cc2)c1=O,-4.0%[10 µM],-10.4%,6.3%,1.2%,-3.3%,27.3%
O=C(O)c1ccc(COc2ccc(CO)cc2Cl)cc1,-18.6%,15.8µM*,3.4%,14.6%,1.3%,-7.6%
O=C(COC(=O)c1ccc2c(c1Cl)C(=O)c1ccccc1C2=O)NC1CCCCC1,14.4%[0.074 µM],6.31µM*,-1.6%,-7.7%,-13.5%,-8.0%
COc1ccc(Cc2[nH]n3c(=O)c(Cl)c(C)nc3c2-c2ccccc2)cc1,-45.7%[10 µM],/,6.3%,?,-0.9%,7.0%
CCn1cc(Br)c(C(=O)NN)n1,-22.2%,-12.2%,1.9%,25.1µM*,42.6%,14.8%
CCOC(=O)N1CCN(CC(=O)Nc2ccc(Oc3ccccc3)cc2)CC1,5.5%,-3.5%,3.0%,25.1µM*,-1.7%,-3.6%
COc1cc(C2Nc3ccc4ncccc4c3C3=C2C(=O)CCC3)cc(OC)c1O (configuration not stated),-42.8%,-8.5%,7.3%,-2.9%,-23.2%,32.1%
Cc1ccc(NC(=O)COC(=O)C2(c3ccc(Cl)cc3)CCCC2)cc1,-10.1%[10 µM],-8.2%,?,10µM*,-1.4%,-3.0%
CC1CCN(CC(=O)N2c3ccccc3Sc3cc4ccccc4cc32)CC1,10.0%[10 µM],-4.9%,/,1.9%[13.5 µM],/,/
COc1cc(C=O)ccc1OCCCCOc1ccccc1[N+](=O)[O-],/,-25.8%,-3.1%,5.01µM*,-1.5%,5.3%
COc1cccc(N2C(=O)C(c3ccccc3)=C(c3nc4ccccc4s3)C2NC(C)=O)c1 (configuration not stated),-17.9%,-18.0%,-3.0%,?,-5.7%,0.8%
CC(=O)Nc1ccc(OS(=O)(=O)c2ccc(C(C)(C)C)cc2)cc1,5.0%[10 µM],/,14.7%,12.6µM*,18.0%,-7.9%[9.22 µM]
O=C(CSc1nc2cc(Cl)ccc2s1)NC(=O)NCc1ccco1,-26.3%,-16.6%,-19.2%,-0.2%,2.1%,15.3%
O=C(Nc1ccc(F)c([N+](=O)[O-])c1)C(=O)c1c(O)[nH]c2ccccc12,/,/,1.2%,12.6µM*,-1.2%,22.7%
Cc1ccc(OCCNC(=O)/C=C/c2ccc([N+](=O)[O-])cc2)cc1C,-18.3%,-17.3%,-9.6%,-6.3%,-2.9%,-11.6%
CCOC(=O)Cc1csc(NC(=S)NC(=O)c2ccccc2)n1,-3.0%[10 µM],-7.7%,-5.7%,-18.0%,5.4%,13.7%
O=[N+]([O-])c1ccc(O)c(C(C#Cc2ccccc2)N2CCOCC2)c1 (configuration not stated),7.5%[10 µM],/,-14.3%,/,-5.1%,-6.6%[9.22 µM]
O=C1NC2(CCCc3ccccc32)C(=O)N1Cc1nnc(-c2ccccc2Br)o1 (configuration not stated),-7.8%[10 µM],-27.6%,-2.4%,?,-7.6%,-25.0%
